Screens (PubChem)
The list is not random: actives were taken first. Their share in the collection is about 8%.
KB-V1 MDR tox: kills drug-selected multidrug resistant KB-V1 cells; KB-V1 MDR cells viability, CellTiter-Glo, 72 h; Potency, µM (titrated, usually from 46.1 µM), hits mostly cytotoxic; actives 3.4% (n = 400,000); AID 1347076; also: % is scaled to controls: 0 for no effect and ±100 for the full control effect; nearly all actives have a fitted effect of over 60% in size
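Compound-treated KB-V1 multidrug-resistant cells, 72 h, 37 degrees C; viability by CellTiter-Glo. Fitted qHTS curves give the values.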
MCF10A rerep: inducers of DNA re-replication in MCF 10A breast cells; AID 624296; Potency, µM (highest dose often 46.1 µM), for the others: at the highest dose activity, positive = re-replication, usual class: activators; actives 2.9% (n = 350,000); MCF 10A DNA re-replication, Hoechst nuclear intensity, 48 h; also: % of control where 0% means no effect; nearly all actives have a fitted effect of over 50% in size
SW480 rerep: induces DNA re-replication in SW480 colon adenocarcinoma cells; Potency, µM (titrated, usually from 46.1 µM), without a hit: at the highest dose re-replication activation, usual class: activators; SW480 DNA re-replication, Hoechst DNA content imaging, 48 h; actives 1.8% (n = 340,000); also: % of control where 0% means no effect; nearly all actives have a fitted effect of over 55% in size
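Per well, 250 cells were exposed to pinned compound for 48 hr. Nuclear DNA was visualised with Hoechst (40 min, 37 C) and total object intensity recorded by fluorescence scanning.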
HT1080NT lethal: kills 2HG-producing HT-1080-NT fibrosarcoma cells; Potency, µM (titrated, usually from 46.1 µM), inactives show at the top dose activity, negative = less viability, usual class: cytotoxic; actives 1.6% (n = 360,000); HT-1080-NT fibrosarcoma viability, CellTiter-Glo ATP luminescence, 48 h;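 also: NT is the 2HG producing partner of a matched IDH1 knockdown line; 0% = DMSO-treated cells and -100% = media-only wells without cells; nearly all actives have a fitted effect of over 55% in size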
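Viability of the 2HG-overproducing fibrosarcoma line after 48 hours of compound exposure at 37 degrees C was determined by luminescence with CellTiter-Glo, and concentration-effect curves were then fitted and categorized.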
KB-3-1 tox: KB-3-1 parental cell cytotoxicity | AID 1347075 | Potency, µM (series often up to 46.1 µM), hits mostly cytotoxic | KB-3-1 viability, CellTiter-Glo ATP luminescence, 72 h | actives 1.4% (n = 400,000); also: % is scaled to controls: 0 for no effect and ±100 for the full control effect; nearly all actives have a fitted effect of over 60% in size
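Cytotoxicity measured as CellTiter-Glo luminescence after 72 h at 37 C. Compound titrations were pinned onto drug-naive KB-3-1 parental adenocarcinoma cells grown in DMEM with 10% FBS, and normalized data fitted to concentration-response curves.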
HT1080 IDH1KD tx: kills HT-1080 cells with IDH1 knockdown | HT-1080 IDH1 knockdown viability, ATP luminescence, 48 h | Potency, µM (top dose mostly 46.1 µM), for the others: top-dose activity, negative = toxicity, hits mostly cytotoxic | actives 2% (n = 360,000) | AID 686971;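 also: 0% = DMSO wells and -100% = cell-free medium wells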
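Cytotoxicity counter-line: IDH1KD HT-1080, 48 h, CellTiter-Glo. Curves classed by r2, magnitude and activity.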
* = called active by the depositor; [ ] = another dose, or the depositor's remark. Calls follow the shape of the dose curve; as a rule, active = well fitted curve in the direction sought with a large enough effect; inconclusive = small, poorly fitted or top-dose-only effect, or another doubt; inactive = no such curve, though single readings can be large; an effect the other way counts as inactive or inconclusive. Potency is read from the fitted curve at half-maximal effect.

`COc1ccc(/C=C(/NC(=O)c2ccccc2)c2nc3ccccc3[nH]2)cc1OC` gave KB-V1 MDR tox inactive, MCF10A rerep 21µM*, SW480 rerep inconclusive, HT1080NT lethal -8%, KB-3-1 tox inactive and HT1080 IDH1KD tx -5%.
For COC(=O)[C@@]1(Cc2ccc(F)cc2)[C@H]2c3cc(C(=O)N(C)C)n(Cc4ccc(C)o4)c3C[C@H]2CN1C(=O)c1ccccc1 the results were KB-V1 MDR tox 16µM*, HT1080NT lethal inconclusive, KB-3-1 tox inconclusive and HT1080 IDH1KD tx 21µM*.
Screening COc1ccc(-c2c[n+]3c(n2-c2ccccc2)SCC3)cc1 returned KB-V1 MDR tox inactive, MCF10A rerep -3%, SW480 rerep -4%, HT1080NT lethal -23%, KB-3-1 tox 4.1µM* and HT1080 IDH1KD tx inconclusive.
Screening CN(C)c1cc[n+](Cc2c(Cl)cccc2Cl)cc1 returned KB-V1 MDR tox inactive, MCF10A rerep inconclusive, SW480 rerep 12%, HT1080NT lethal -19%, KB-3-1 tox 7.3µM* and HT1080 IDH1KD tx inconclusive.
CCCn1c(/C=C/c2ccco2)nc2ccccc21 was read as KB-V1 MDR tox inconclusive, MCF10A rerep inconclusive, SW480 rerep 8%, HT1080NT lethal 6%, KB-3-1 tox inactive and HT1080 IDH1KD tx -1%.
`C/C(=N/NC(=O)c1ccccn1)c1ccco1` gave KB-V1 MDR tox 21µM*, MCF10A rerep 5%, SW480 rerep 2%, HT1080NT lethal inconclusive, KB-3-1 tox inconclusive and HT1080 IDH1KD tx inconclusive.
O=C(COCc1cc(-c2cccs2)on1)NCc1ccccc1Cl was read as KB-V1 MDR tox inactive and KB-3-1 tox inactive.
`O=C(/C=C/c1ccccc1[N+](=O)[O-])OCC(=O)c1ccccc1` gave KB-V1 MDR tox inactive, MCF10A rerep 0%, SW480 rerep -1%, HT1080NT lethal 6%, KB-3-1 tox inactive and HT1080 IDH1KD tx 6%.
`Cc1c(Cl)cccc1NC(=O)COC(=O)c1c2c(nc3ccccc13)CCN(Cc1ccccc1)C2` gave KB-V1 MDR tox 2.1µM*, MCF10A rerep inconclusive, SW480 rerep inconclusive, HT1080NT lethal inconclusive, KB-3-1 tox inconclusive and HT1080 IDH1KD tx inconclusive.
`O=C(NCc1nnc(SCc2ccc(C(F)(F)F)cc2)n1-c1ccccc1)C12CC3CC(CC(C3)C1)C2` gave KB-V1 MDR tox 16µM*, MCF10A rerep 16µM*, SW480 rerep 5%, HT1080NT lethal -3%, KB-3-1 tox inconclusive and HT1080 IDH1KD tx -13%.
For CCN(CC(=O)Nc1c(F)cccc1F)C(=O)C1CCCN(C(=O)c2ccc(Cl)cc2)C1 (stereo not given) the results were KB-V1 MDR tox inconclusive, MCF10A rerep -2%, SW480 rerep -5%, HT1080NT lethal -10%, KB-3-1 tox inactive and HT1080 IDH1KD tx -7%.
`COc1ccc2cc(CNc3ccc(OC)c(OC)c3)c(=O)n(CC(=O)Nc3ccc(C)cc3)c2c1` gave KB-V1 MDR tox inactive and KB-3-1 tox inactive.
Screening Cc1cc(C(=O)CSc2nnc(-c3cccs3)n2Cc2ccccc2)c(C)n1C returned KB-V1 MDR tox inactive, MCF10A rerep -6%, SW480 rerep -5%[9.22 µM], HT1080NT lethal -5%, KB-3-1 tox inactive and HT1080 IDH1KD tx -5%.
Screening COc1cccc(C(=O)NCCS(=O)(=O)NCc2ccccn2)c1 returned KB-V1 MDR tox inactive, MCF10A rerep -1%, SW480 rerep -16%, HT1080NT lethal 4%, KB-3-1 tox inactive and HT1080 IDH1KD tx 4%.
`Cn1c2c(c3cnc4cc(Cl)ccc4c31)CNCC2` gave KB-V1 MDR tox inactive and KB-3-1 tox inactive.
For COc1ccc(-c2sc3cc(OC)ccc3c2-c2ccc(OCCN3CCCCC3)cc2)cc1 the results were KB-V1 MDR tox inconclusive, HT1080NT lethal 21µM*, KB-3-1 tox inconclusive and HT1080 IDH1KD tx 16µM*.
Screening CC(C)CCNC(=O)c1cc(-c2ccco2)nc2ccccc12 returned KB-V1 MDR tox 9.2µM*, MCF10A rerep 8%, SW480 rerep -1%, HT1080NT lethal 0%, KB-3-1 tox inactive and HT1080 IDH1KD tx -2%.
`Cc1cccc(N=C2NN=C(c3c(C)[nH]c4ccccc34)CS2)c1` gave KB-V1 MDR tox inconclusive, MCF10A rerep 15µM*, SW480 rerep inconclusive, HT1080NT lethal inconclusive, KB-3-1 tox inactive and HT1080 IDH1KD tx 18µM*.
CN(C)[C@H]1C(=O)C(C(=O)NCN2CCCC2)=C(O)[C@]2(O)C(=O)C3=C(O)c4c(O)cccc4[C@@](C)(O)[C@H]3C[C@@H]12 was read as MCF10A rerep -2%[20.6 µM] and SW480 rerep -1%[20.6 µM].
Cc1ccc(CNC(=O)c2cc(=O)c3cc(C)c(C)cc3o2)cc1 was read as KB-V1 MDR tox inactive and KB-3-1 tox inactive.
`CCCCCCCCn1c(N2CCN(c3cccc(Cl)c3)CC2)nc2c1c(=O)[nH]c(=O)n2C` gave KB-V1 MDR tox 13µM*, MCF10A rerep inconclusive, SW480 rerep 8%, HT1080NT lethal -4%, KB-3-1 tox inactive and HT1080 IDH1KD tx 0%.
COc1ccc(-c2cc(C)no2)cc1S(=O)(=O)N1CCN(c2ccc(C(C)=O)cc2)CC1 was read as KB-V1 MDR tox inactive and KB-3-1 tox inactive.
For COc1ccc(-n2c3c(c(=O)[nH]c2=O)C(C(F)(F)F)(C(F)(F)F)N=C(CC(C)C)N3)cc1 the results were KB-V1 MDR tox inconclusive, MCF10A rerep -1%, SW480 rerep -4%, HT1080NT lethal 4%, KB-3-1 tox inactive and HT1080 IDH1KD tx -17%.
For COC(=O)/C(=C1/Oc2cc(C)oc(=O)c2S1)C(F)(F)F the results were KB-V1 MDR tox inactive, MCF10A rerep 5.8µM*, SW480 rerep 12µM*, HT1080NT lethal -17%, KB-3-1 tox inactive and HT1080 IDH1KD tx 15µM*.
For COc1ccc(CCN2C(=O)c3[nH]nc(-c4ccccc4O)c3C2c2ccc(O)c(OC)c2)cc1 (stereo not given) the results were KB-V1 MDR tox inactive and KB-3-1 tox inactive.
